hcDAF12 agonist: H. contortus DAF-12 activation, primary screen; HEK293 hcDAF-12 lit1-tk-luc reporter, luminescence; 0% DMSO, 100% Δ7-dafachronic acid; activation, % at 6.8 µM; hit rate 1.4% among 370,000;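 active means activation above the mean of all tested compounds plus 3 SD, cut at about 5.5% in these data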;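 further: 100% = response to 3 µM Δ7-dafachronic acid high control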
DAX1 inh-1: DAX1 (NR0B1) inhibition, primary screen; hit rate 1.1% among 370,000; HEK293T StAR-luciferase reporter, SF-1/DAX-1 repression relief; inhibition, % at 6.8 µM;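 active means inhibition above the mean over all tested compounds plus 3 SD, cut at about 3.6% in these data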;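 further: 0% = DAX-1 cells with DMSO and 100% = cells lacking DAX-1 with DMSO; higher inhibition means more luminescence from relief of DAX-1 repression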
GAA850 FXN act: activators of GAA850 frataxin (FXN) promoter. HEK293 lucGAA850 FXN promoter luciferase reporter, 24 h; percent of 10 µM SAHA response. activation, % at 6 µM. hit rate 0.56% among 360,000. AID 540364;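 active means activation above the average of all compounds screened plus 3 SD, cutoff fixed separately per campaign, cut at about 7.5% in these data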;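 further: 0% = DMSO wells and 100% = 10 µM SAHA wells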
ssDAF-12 act: activates DAF-12 receptor from parasite S. stercoralis; HEK293 ssDAF-12/GRIP1 lit1-tk-luc reporter, luminescence; % of 3 µM dafachronic acid response; hit rate 1% among 370,000; activation, % at 6.8 µM;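 active means activation above the mean over all tested compounds plus 3 SD, cut at about 0.9% in these data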;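 further: 0% = DMSO-only wells and 100% = 3 µM delta7-dafachronic acid wells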
hgDAF-12 ag: hgDAF-12 agonism, primary luciferase screen; hit rate 1.8% among 370,000; activation, % at 6.8 µM; HEK293 GAL4-hgDAF12 UAS-luciferase reporter, agonist luminescence; normalized to butyrate control;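 active means activation above a cutoff set at the mean of all screened compounds plus 3 SD, cut at about 10% in these data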;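 further: 0% = DMSO wells and 100% = sodium butyrate wells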
DAX1 inh-2: NR0B1 (DAX1) inhibition. P51843. HEK293 Gal4-DAX1 luciferase reporter, luminescence. inhibition, % at 6.75 µM. hit rate 0.99% among 340,000. AID 504766;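 active means inhibition above the mean over all tested compounds plus 3 SD, cut at about 4.2% in these data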;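 further: 0% = DAX1-transfected cells with DMSO and 100% = empty-vector control cells with DMSO; inhibition shows as a rise in luminescence from relieved DAX1 repression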
hgDAF12 conf: hgDAF-12 agonism, confirmation assay; shares compounds with hgDAF-12 ag; HEK293 GAL4-hgDAF12 luciferase reporter, agonist mode; percent of butyrate response; activation, % at 6.8 µM; hit rate 80% among 3,300;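 active means mean activation over triplicate wells above the hit cutoff derived from the earlier primary screen, cut at about 11% in these data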;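 further: 0% = DMSO low control and 100% = 2 mM sodium butyrate high control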
LXRb DAF12 ctr: LXR-beta agonism as DAF-12 counter-screen | shares compounds with hgDAF-12 ag | HEK293 Gal4-LXR luciferase reporter, 24 h | activation, % at 6.8 µM | 3,300 tested, under 10 active | AID 743051;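 active means mean activation of the triplicate above a set limit carried over from the primary screen, none filed active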
Target sequence (P55055 whole entry, looked up, the tested form may be a part): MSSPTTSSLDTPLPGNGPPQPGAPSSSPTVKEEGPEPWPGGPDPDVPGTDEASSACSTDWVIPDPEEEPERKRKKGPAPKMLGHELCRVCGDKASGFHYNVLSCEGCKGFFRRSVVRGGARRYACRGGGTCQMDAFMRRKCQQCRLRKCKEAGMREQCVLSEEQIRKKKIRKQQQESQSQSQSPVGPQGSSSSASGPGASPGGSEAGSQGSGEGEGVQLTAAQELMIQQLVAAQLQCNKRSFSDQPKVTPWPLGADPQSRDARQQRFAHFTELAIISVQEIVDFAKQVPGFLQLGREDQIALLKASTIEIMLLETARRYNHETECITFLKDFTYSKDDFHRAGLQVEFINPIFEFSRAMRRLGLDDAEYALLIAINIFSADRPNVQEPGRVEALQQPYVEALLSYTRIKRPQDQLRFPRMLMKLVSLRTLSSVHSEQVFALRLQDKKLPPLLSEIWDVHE
* marks the source's active call; other numbers are inactive results. Sampled rows, rich in hits. Any-hit rate of the full collection: about 4.5%.

Results for O=C(NCCN1C(=O)C2C3C=CC(C3)C2C1=O)NCc1ccccc1 (stereo not given) ?
hcDAF12 agonist: 0; DAX1 inh-1: -2; GAA850 FXN act: 0; ssDAF-12 act: -2; hgDAF-12 ag: -2; DAX1 inh-2: 2

Results for CN1CCN(c2ccc(NC(=O)c3ccc4c(c3)OCCO4)cc2)CC1 ?
hcDAF12 agonist: 6.1*; DAX1 inh-1: 3; GAA850 FXN act: 5; ssDAF-12 act: 1; hgDAF-12 ag: 17*; DAX1 inh-2: 0; hgDAF12 conf: 11*; LXRb DAF12 ctr: 1

How did Cc1ccc(NCCC(=O)c2cccs2)cc1C do in these assays?
hcDAF12 agonist: 4; DAX1 inh-1: 2; GAA850 FXN act: 5; ssDAF-12 act: 1; hgDAF-12 ag: 15*; DAX1 inh-2: 1; hgDAF12 conf: 15*; LXRb DAF12 ctr: 1

Results for COc1ccc(C(=O)CSc2nnc(-c3ccccn3)n2-c2ccccc2)cc1 ?
hcDAF12 agonist: -2; DAX1 inh-1: -1; ssDAF-12 act: -2; hgDAF-12 ag: 0

How did Cc1nn(C)cc1/C=C/C(=O)c1ccccc1 do in these assays?
hcDAF12 agonist: 5; DAX1 inh-1: 3; GAA850 FXN act: 1; ssDAF-12 act: 0; hgDAF-12 ag: 18*; DAX1 inh-2: 3; hgDAF12 conf: 16*; LXRb DAF12 ctr: 1

What do the screens show for `Cc1nn2cc(-c3ccc(-c4ccccc4)cc3)nc2s1`?
hcDAF12 agonist: 5.7*; DAX1 inh-1: 2; GAA850 FXN act: 1; ssDAF-12 act: 1; hgDAF-12 ag: 15*; DAX1 inh-2: 1; hgDAF12 conf: 16*; LXRb DAF12 ctr: 1

Results for CCCOc1cccc(C(=O)Nc2cccc(NC(=O)c3ccco3)c2)c1 ?
hcDAF12 agonist: -1; DAX1 inh-1: -1; GAA850 FXN act: 0; ssDAF-12 act: -1; hgDAF-12 ag: 0; DAX1 inh-2: -1

What do the screens show for `O=C(NNC(=S)NC(=O)c1ccccc1)c1ccc(O)cc1`?
hcDAF12 agonist: 1; DAX1 inh-1: 0; GAA850 FXN act: -1; ssDAF-12 act: -1; hgDAF-12 ag: 1; DAX1 inh-2: 0

Results for O=C(c1cc2nc(-c3ccco3)cc(C(F)(F)F)n2n1)N1CCCCCC1 ?
hcDAF12 agonist: -2; DAX1 inh-1: -1; GAA850 FXN act: 7; ssDAF-12 act: -2; hgDAF-12 ag: -1; DAX1 inh-2: 0

Results for CCC(C)NC(=O)c1ccc2c(Cl)c3c(nc2c1)CCC3 (stereo not given) ?
hcDAF12 agonist: 0; DAX1 inh-1: 3; GAA850 FXN act: 6; ssDAF-12 act: -1; hgDAF-12 ag: 18*; DAX1 inh-2: 5.7*; hgDAF12 conf: 9; LXRb DAF12 ctr: 0

How did CCOC(=O)CC[C@@]1(C(=O)OCC)C[C@@H](CC(=O)N2CCSCC2)C(=O)N2CCCC=C21 do in these assays?
hcDAF12 agonist: -1; DAX1 inh-1: 0; ssDAF-12 act: -1; hgDAF-12 ag: 0

How did CC[C@@H]1[C@H]2CCCC(=O)N3CC[C@@H](C[C@@H]1OC(=O)NCc1ccccc1)[C@@H]23 do in these assays?
hcDAF12 agonist: -1; DAX1 inh-1: 0; GAA850 FXN act: 0; ssDAF-12 act: -1; hgDAF-12 ag: -1; DAX1 inh-2: 0

What do the screens show for `CCOc1ncccc1C(=O)OCc1ccc(C(=O)OC)cc1`?
hcDAF12 agonist: 3; DAX1 inh-1: 1; GAA850 FXN act: 3; ssDAF-12 act: 1; hgDAF-12 ag: 15*; DAX1 inh-2: 1; hgDAF12 conf: 12*; LXRb DAF12 ctr: 0

What do the screens show for `COc1cccc(C(=O)Nc2nc3ccccc3s2)c1`?
hcDAF12 agonist: 6.3*; DAX1 inh-1: 3; GAA850 FXN act: 3; ssDAF-12 act: 2.4*; hgDAF-12 ag: 17*; DAX1 inh-2: 3; hgDAF12 conf: 20*; LXRb DAF12 ctr: 1

How did O=C(NCCN1CCOCC1)c1cc(-c2ccccc2Cl)on1 do in these assays?
hcDAF12 agonist: -2; DAX1 inh-1: 0; GAA850 FXN act: 1; ssDAF-12 act: -1; hgDAF-12 ag: 0; DAX1 inh-2: 3

How did COc1ccc2cc(CCNC(=O)c3cccs3)c(=O)[nH]c2c1 do in these assays?
hcDAF12 agonist: 4; DAX1 inh-1: 4.0*; GAA850 FXN act: 2; ssDAF-12 act: 0; hgDAF-12 ag: 15*; DAX1 inh-2: 3; hgDAF12 conf: 11*; LXRb DAF12 ctr: 1

Results for CCNC(=O)C[C@H]1CC[C@H]2[C@@H](COc3ccc(NC(=O)Nc4ccccc4)cc3C(=O)N2C)O1 ?
hcDAF12 agonist: 2; DAX1 inh-1: 2; ssDAF-12 act: -1; hgDAF-12 ag: -3

How did O=C(COc1cc(F)ccc1[N+](=O)[O-])NCCN1C(=O)CSC1=O do in these assays?
hcDAF12 agonist: -2; DAX1 inh-1: 0; GAA850 FXN act: 1; ssDAF-12 act: -1; hgDAF-12 ag: 23*; DAX1 inh-2: -1; hgDAF12 conf: -1; LXRb DAF12 ctr: 0

What do the screens show for `COc1ccccc1NC(=O)Nc1ccc(C(=O)N2CCCCC2)cc1`?
hcDAF12 agonist: 1; DAX1 inh-1: 2; GAA850 FXN act: 6; ssDAF-12 act: 0; hgDAF-12 ag: 14*; DAX1 inh-2: -1; hgDAF12 conf: 11*; LXRb DAF12 ctr: 0

Results for COc1cc(-c2nc(CN(C)C(C)c3ccncn3)c(C)o2)ccc1F (stereo not given) ?
hcDAF12 agonist: -1; DAX1 inh-1: -1; GAA850 FXN act: 1; ssDAF-12 act: -1; hgDAF-12 ag: 0; DAX1 inh-2: 0

How did N#C/C(=C\c1ccc(N2CCOCC2)cc1)c1ccccc1 do in these assays?
hcDAF12 agonist: 6.1*; DAX1 inh-1: 2; GAA850 FXN act: 6; ssDAF-12 act: 0; hgDAF-12 ag: 21*; DAX1 inh-2: 2; hgDAF12 conf: 17*; LXRb DAF12 ctr: 1

Results for O=C1CC(/C=C/c2ccc(Cl)cc2)=Nc2ccccc2N1 ?
hcDAF12 agonist: 2; DAX1 inh-1: 1; GAA850 FXN act: 0; ssDAF-12 act: -1; hgDAF-12 ag: 17*; DAX1 inh-2: 3; hgDAF12 conf: 8; LXRb DAF12 ctr: 1

Compound activity: PubChem, The Scripps Research Institute Molecular Screening Center
